Source: PubChem BioAssay (National Center for Advancing Translational Sciences (NCATS))
HP1b binding inh = inhibitors of HP1-beta chromodomain binding to methylated histone tails | 390,000 tested, 0.56% active | AlphaScreen HP1-beta / biotin-H3K9me3 peptide binding | Potency, µM (series often up to 114 µM), for inactives: at the top dose activity change, negative = inhibition, usual class: inhibitors | AID 540317; further: nearly all actives have a fitted effect of over 70% in size
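Compound inhibition of the preformed complex between 50 nM HP1-beta and 50 nM biotinylated H3K9me3 peptide was read by AlphaScreen. Buffer was PBS pH 7.4 with 0.01% Tween-20. Incubations ran 30 min at room temperature, with 10 ug/mL donor/acceptor beads.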
JMJD2A Tudor inh = blocks the human JMJD2A Tudor domain; AlphaScreen JMJD2A-Tudor / H3K4me3 peptide binding; Potency, µM (top dose mostly 114 µM), for inactives: at the highest dose activity change, negative = inhibition, usual class: inhibitors; O75164; 390,000 tested, 4.4% active; AID 504339; further: on the % scale 0 is the no-effect control and ±100 the full control effect; nearly all actives have a fitted effect of over 50% in size
BAZ2B inh = BAZ2B (human) inhibition; Q9UIF8; AID 504333; AlphaScreen BAZ2B-H3K14Ac peptide displacement; 360,000 tested, 4.4% active; Potency, µM (titrated, usually from 114 µM), inactives show at the top dose activity change, negative = inhibition, actives largely listed as inhibitors; further: on the % scale 0 is the no-effect control and ±100 the full control effect; nearly all actives have a fitted effect of over 60% in size
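BAZ2B 50 nM plus b-H3(5-23)K14Ac 50 nM, PBS pH 7.4/0.01% Tween-20, 30 min RT; compound added (max 110 uM), 30 min RT; streptavidin donor/Ni-chelate acceptor beads 10 ug/mL final, 20 min dark; AlphaScreen read.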
G9a inh = blocks human histone lysine methyltransferase G9a | 350,000 tested, 8.8% active | G9a H3K9 monomethylation, AlphaScreen, 2 h | Q96KQ7 | Potency, µM (titrated, usually from 102 µM), for the others: at the highest dose activity, negative = inhibition, usual class: inhibitors; further: on the % scale 0 is the no-effect control and ±100 the full control effect; nearly all actives have a fitted effect of over 75% in size
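Signal arises when biotinylated H3K9 peptide, once monomethylated, bridges streptavidin donor and antibody-captured acceptor beads. Enzyme at 20 nM was preincubated 15 min with test compounds; peptide 500 nM and SAM 20 uM then reacted for 2 h.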
L3MBTL1 inh = blocks human L3MBTL1 | Q9Y468 | AlphaScreen L3MBTL1–H3K9me1 peptide binding | Potency, µM (titrated, usually from 57.1 µM), inactives show at the highest dose activity, negative = inhibition, actives largely listed as inhibitors | 230,000 tested, 0.66% active; further: on the % scale 0 is the no-effect control and ±100 the full control effect; nearly all actives have a fitted effect of over 60% in size
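First, the protein-peptide complex forms for 30 min at room temperature (L3MBTL1 50 nM, biotinylated H3K9me1 peptide 75 nM). Next, compounds are pin-transferred and incubated 30 min. Finally, AlphaScreen beads are added and read after 30 min.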
The depositor's hits bear a star; [ ] = remark or other dose. Only some compounds are listed: those with a hit (about 11% of all), similar ones and a draw of the others. The call rests on the fitted dose curve; in most records, active means well fitted inhibition curve with a large enough effect; inconclusive means small, poorly fitted or top-dose-only effect; inactive means no such curve, though single readings can be large or run the other way. Potency means the concentration at half of the fitted maximal effect.

What do the screens show for `S=C(NCc1ccc2c(c1)OCO2)NC1CC1`?
HP1b binding inh: 34%; JMJD2A Tudor inh: -16%[57.1 µM]; BAZ2B inh: -17%; G9a inh: -24%; L3MBTL1 inh: -3%[11.4 µM]

How did CCOc1cccc2sc(N(CCN(CC)CC)C(=O)c3ccc(S(=O)(=O)N4CCCC4)cc3)nc12 do in these assays?
HP1b binding inh: 42%; JMJD2A Tudor inh: -2%; BAZ2B inh: -13%; G9a inh: -10%

How did COC(=O)CC1C(=O)NCCN1C(=S)Nc1ccccc1 (stereo not given) do in these assays?
HP1b binding inh: 44%; JMJD2A Tudor inh: 2%; BAZ2B inh: -11%; G9a inh: -16%; L3MBTL1 inh: 14%

What do the screens show for `CC1(C)Oc2ccc3ccc(=O)oc3c2-c2cnoc21`?
HP1b binding inh: 16%; JMJD2A Tudor inh: inconclusive; BAZ2B inh: 50µM*; G9a inh: inconclusive; L3MBTL1 inh: 37%

How did COc1ccc(/C=N/Nc2cc(N(C)C)nc(N(C)C)n2)cc1 do in these assays?
HP1b binding inh: inconclusive; JMJD2A Tudor inh: inconclusive; BAZ2B inh: 50µM*; G9a inh: 4.5µM*; L3MBTL1 inh: -10%

How did COc1ccc(N2C(=O)/C(=C\c3ccco3)N=C2SCC(=O)NC(C)C)cc1Cl do in these assays?
HP1b binding inh: -7%; JMJD2A Tudor inh: -19%; BAZ2B inh: inconclusive; G9a inh: inconclusive; L3MBTL1 inh: -4%

What do the screens show for `COc1ccc(CC2(C)OC(c3ccc(C)cc3)=NN2C(C)=O)cc1` (stereo not given)?
HP1b binding inh: 26%; JMJD2A Tudor inh: 0%; BAZ2B inh: 11%; G9a inh: 10%; L3MBTL1 inh: 17%

Results for Cc1nc2ccccc2c(C)c1C(=O)c1ccccc1 ?
HP1b binding inh: 34%; JMJD2A Tudor inh: -8%[11.4 µM]; BAZ2B inh: inconclusive; G9a inh: 50µM*; L3MBTL1 inh: 4%

Results for Cc1cc(NC(=O)CN2CCN(c3ccccc3O)CC2)no1 ?
HP1b binding inh: 8%; JMJD2A Tudor inh: 79µM*; BAZ2B inh: -1%; G9a inh: inconclusive; L3MBTL1 inh: -8%

How did Cc1cc(NC(=O)CCC(=O)N(CC(=O)NC2CCCC2)c2cccc(F)c2)no1 do in these assays?
HP1b binding inh: -9%; JMJD2A Tudor inh: inconclusive; BAZ2B inh: -1%; G9a inh: 5%[59 µM]

Results for CC(=O)NCc1nc2cccnc2n1Cc1ccccc1 ?
HP1b binding inh: 29%[57 µM]; JMJD2A Tudor inh: -1%; BAZ2B inh: 4%; G9a inh: -3%[59 µM]

Results for Cc1c(CNCc2ccc(OC(C)C)cc2)c(C(=O)O)c(C)n1Cc1ccc(Cl)cc1 ?
HP1b binding inh: 41%; JMJD2A Tudor inh: -23%; BAZ2B inh: -30%; G9a inh: -1%[59 µM]

What do the screens show for `O=C1/C(=C/c2cccs2)N=C(c2cccs2)N1Nc1ccccc1`?
HP1b binding inh: -17%; JMJD2A Tudor inh: inconclusive; BAZ2B inh: inconclusive; G9a inh: 50µM*

How did O=c1oc2ccc(Br)cc2cc1-c1nc2c(s1)CCc1ccccc1-2 do in these assays?
HP1b binding inh: 29%[57 µM]; JMJD2A Tudor inh: 18%[57.1 µM]

How did CCCc1nn2c(=O)cc(COC(=O)c3ccc(NC(=O)c4cccs4)cc3)nc2s1 do in these assays?
HP1b binding inh: 15%; JMJD2A Tudor inh: -1%; BAZ2B inh: -12%; G9a inh: -4%[12.7 µM]

What do the screens show for `CC(=O)Nc1cccc(-c2cc(C)c3cc4c(cc3n2)OCO4)c1`?
HP1b binding inh: 34%; JMJD2A Tudor inh: -23%; BAZ2B inh: -33%; G9a inh: 50µM*

How did COc1cc(/C=C2\SC(=S)N(NC(=O)c3ccc(O)c(OC)c3)C2=O)ccc1O do in these assays?
HP1b binding inh: 50µM*; JMJD2A Tudor inh: 56µM*; BAZ2B inh: 35µM*; G9a inh: 35µM*

How did CCc1cccc(CN2CCC(CNC(=O)Nc3ccc(Cl)cc3)CC2)c1 do in these assays?
HP1b binding inh: 27%; JMJD2A Tudor inh: -19%; BAZ2B inh: 50µM*; G9a inh: -13%; L3MBTL1 inh: -9%
